Measurements reported in PubChem BioAssay (NCATS).
“And” between values parts separate entries of the source, which are not always exact repeats. Identical values can stand only once. Records with an inconclusive call do not appear. Entries that show only a call come without a potency. The source made the active and inactive calls. Unless noted, calls follow the shape of the dose curve; as a rule, active = well fitted curve in the direction sought with a large enough effect; inconclusive = small, poorly fitted or top-dose-only effect, or another doubt; inactive = no such curve, though single readings can be large; an effect the other way counts as inactive or inconclusive.

Experiments:
[1] = molecular target: alpha-glucosidase (Oryza sativa, rice) (UniProt Q653V4); assay: Counterscreen for Glucocerebrosidase Inhibitors: qHTS Assay for Rice alpha-Glucosidase at pH 5.0 (AID 997)
Summary of the method: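 Endpoint fluorogenic assay at pH 5.0: compounds (0.7 nM to 77 uM) titrated against 4 nM rice enzyme and 400 uM 4-MU-alpha-glucoside for 20 min at room temperature; NaOH/glycine stop, read ex 365/em 440 nm, Hill-fitted AC50.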

[2] = qHTS Assay for Lipid Storage Modulators (AID 1519; calls by dose curve); settings: Drosophila S3 cells, BODIPY lipid droplet/cell ratio, laser cytometry, cells loaded with oleic acid
Summary of the method: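 Cells seeded at 5,000 per well were treated with compounds over a concentration series and loaded with oleic acid (400 uM, as added). Lipid droplet fluorescence (488 nm excitation, 500-530 nm channel) was read by laser-scanning cytometry and normalized to 20 uM Triacsin C.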

[3] = molecular target: DNA repair nuclease/redox regulator APEX1 (Homo sapiens) (UniProt P27695); assay: qHTS Validation Assay for Inhibitors of the Human Apurinic/apyrimidinic Endonuclease 1 (APE1) (AID 1705;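 also: TAMRA fluorescence gain over two minutes as APE1 cuts a quenched THF abasic duplex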)
Summary of the method: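 Read-out: TAMRA fluorescence (525 nm ex, 598 nm em) from cleavage of a quenched THF abasic-site duplex, 50 nM final; activity taken as intensity change between third and first of three reads 60 s apart.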

[4] = Counterscreen for APE1 Inhibitors: Fluorescent Dye Displacement Validation Assay (AID 1707)
Summary of the method: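 Counterscreen flags promiscuous DNA binders: compounds displacing ThO from duplex DNA (abasic THF site, 50 nM) reduce 540 nm emission (480 nm excitation). ThO 250 nM final; Tris-HCl pH 7.5 with NaCl, MgCl2 and Tween-20.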

[5] = molecular target: Endonuclease 4 (Escherichia coli (strain K12)) (UniProt P0A6C1); assay: Counterscreen for APE1 Inhibitors: qHTS Validation Assay for Inhibitors of Endonuclease IV (AID 1708)
Summary of the method: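 Conditions: 2 nM enzyme, 50 nM TAMRA/BHQ-2 substrate, pH 7.5 Tris buffer with 2 mM MgCl2, RT. Compound preincubation 15 min; readout three fluorescence reads 60 s apart, third-minus-first.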

[6] = qHTS for differential inhibitors of proliferation of Plasmodium falciparum line GB4 (AID 1816); settings: Potency: Plasmodium falciparum GB4 proliferation inhibition;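 also: parasite growth measured after 72 h incubation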; also: potency is read from the fitted curve at half-maximal effect
[7] = qHTS for differential inhibitors of proliferation of Plasmodium falciparum line 3D7 (AID 1876); also: potency is read from the fitted curve at half-maximal effect
[8] = qHTS for differential inhibitors of proliferation of Plasmodium falciparum line Dd2 (AID 1882); settings: Potency: Plasmodium falciparum Dd2 proliferation inhibition; also: nearly all actives have a fitted effect of over 65% in size
Summary of the method: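 SYBR Green DNA fluorescence (ex 485, em 535 nm) after overnight lysis quantifies parasite growth; compound exposure lasted 72 h at 37 C on infected red cells at 2.5% hematocrit, 0.3% parasitemia (final). Artemisinin 0.29 uM and vehicle wells define normalization.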

[9] = qHTS for differential inhibitors of proliferation of Plasmodium falciparum line HB3 (AID 1886); settings: Potency: Plasmodium falciparum HB3 proliferation inhibition;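 also: parasites grown with compound for 72 h before SYBR Green readout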; also: potency is read from the fitted curve at half-maximal effect
[10] = molecular target: Ferritin light chain (Equus caballus) (UniProt P02791); assay: qHTS Validation Assay for Identification of Novel General Anesthetics (AID 2323)
Summary of the method: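 10 uM horse-spleen apoferritin + 1-AMA (50% saturated, PBS); cpd pin-transferred, 10 min RT. Ex 380/Em 535 nm endpoint. Activity normalized between free 1-AMA and 1-AMA/apoferritin; 4-parameter Hill fit of concentration-response.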

[11] = molecular target: ATP-dependent DNA helicase Q1 (Homo sapiens) (UniProt P46063); assay: qHTS Validation Assay for Inhibitors of RecQ-Like Dna Helicase 1 (RECQ1) (AID 2353)
Summary of the method: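 RECQ1T1 50 nM; forked duplex (20 bp + 30-nt ss tails) 200 nM, ATP 2 mM final; pH 8.0, 2 mM MgCl2, 2.5 ug/ml poly(dI-dC); 15 min compound preincubation; discontinuous kinetic read over 2 h at RT.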

[12] = qHTS for differential inhibitors of proliferation of Plasmodium falciparum line D10 (AID 1877);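 also: parasites grown with compound for 72 h before DNA staining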; also: potency is read from the fitted curve at half-maximal effect
[13] = qHTS for differential inhibitors of proliferation of Plasmodium falciparum line 7G8 (AID 1815);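 also: parasite growth measured after three days of incubation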; also: potency is read from the fitted curve at half-maximal effect
[14] = qHTS Assay for Modulators of Human Peripheral Myelin Protein 22 (PMP22) Expression/Activity (AID 1967; active = well fitted curve in the direction sought with a large enough effect in the signal ratio; the % refers to the signal ratio)
Summary of the method: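 Mouse MSC80 Schwann line, Pmp22 promoter–CBG68 reporter, EF-alpha–CBR internal control. 24h compound exposure, 37 °C/5% CO2, DMEM + 10% FBS. Readout: corrected green/red luminescence ratio, normalized to untreated cells; concentration-response curves fitted and classified.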

[15] = qHTS for differential inhibitors of proliferation of Plasmodium falciparum line W2 (AID 1883); settings: Potency: Plasmodium falciparum W2 proliferation inhibition;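 also: parasites grown with compound for 72 h before lysis and staining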; also: potency is read from the fitted curve at half-maximal effect
[16] = molecular target: RecQ-like DNA helicase BLM (Homo sapiens) (UniProt P54132); assay: qHTS Validation Assay for Inhibitors of Bloom's syndrome helicase (BLM) (AID 2364)
Summary of the method: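 50 nM BLM preincubated 15 min at room temperature with compound in pH 8.0 Tris buffer containing 2.5 ug/ml poly(dI-dC); started with 200 nM TAMRA/BHQ-2 forked duplex and 2 mM ATP (final). Unwinding read as TAMRA fluorescence increase, two reads 2 h apart.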

[17] = measured here: cell count channel max response
[18] = measured here: lipid channel max response

Chain of ATP-dependent DNA helicase Q1 (Homo sapiens) (P46063 whole entry, looked up): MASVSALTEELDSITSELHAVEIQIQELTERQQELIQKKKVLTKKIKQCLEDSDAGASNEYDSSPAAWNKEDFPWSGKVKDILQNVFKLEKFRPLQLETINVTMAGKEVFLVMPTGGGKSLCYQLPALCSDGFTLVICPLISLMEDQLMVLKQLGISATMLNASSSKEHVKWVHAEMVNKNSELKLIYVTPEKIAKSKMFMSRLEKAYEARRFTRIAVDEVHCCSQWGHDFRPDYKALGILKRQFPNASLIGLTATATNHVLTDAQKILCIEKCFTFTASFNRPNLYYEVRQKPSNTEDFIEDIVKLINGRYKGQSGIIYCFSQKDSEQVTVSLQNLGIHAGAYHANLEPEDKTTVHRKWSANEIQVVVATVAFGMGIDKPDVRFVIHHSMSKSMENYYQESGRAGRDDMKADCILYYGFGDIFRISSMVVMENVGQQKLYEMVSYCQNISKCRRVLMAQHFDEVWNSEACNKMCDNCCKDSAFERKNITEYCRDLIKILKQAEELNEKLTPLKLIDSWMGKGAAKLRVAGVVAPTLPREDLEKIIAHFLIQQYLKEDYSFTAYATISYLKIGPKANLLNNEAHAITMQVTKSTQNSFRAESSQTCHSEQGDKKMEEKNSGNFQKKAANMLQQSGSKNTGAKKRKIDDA
Chain of Ferritin light chain (Equus caballus) (P02791 2-175 limits assumed): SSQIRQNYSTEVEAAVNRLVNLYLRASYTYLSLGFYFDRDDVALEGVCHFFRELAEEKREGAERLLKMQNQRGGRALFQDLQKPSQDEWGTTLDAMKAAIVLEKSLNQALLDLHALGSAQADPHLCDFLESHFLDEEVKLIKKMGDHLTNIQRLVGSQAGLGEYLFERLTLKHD
Chain of DNA repair nuclease/redox regulator APEX1 (Homo sapiens) (P27695 whole entry, looked up): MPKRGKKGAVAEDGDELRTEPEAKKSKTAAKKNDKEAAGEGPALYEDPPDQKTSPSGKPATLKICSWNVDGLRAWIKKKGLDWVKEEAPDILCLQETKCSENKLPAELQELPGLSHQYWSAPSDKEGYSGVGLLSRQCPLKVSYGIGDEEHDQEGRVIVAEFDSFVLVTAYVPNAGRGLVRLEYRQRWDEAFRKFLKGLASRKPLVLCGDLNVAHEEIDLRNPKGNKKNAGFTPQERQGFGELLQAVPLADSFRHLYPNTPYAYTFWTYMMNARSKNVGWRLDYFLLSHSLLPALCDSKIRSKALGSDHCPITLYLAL
Chain of RecQ-like DNA helicase BLM (Homo sapiens) (P54132 whole entry, looked up): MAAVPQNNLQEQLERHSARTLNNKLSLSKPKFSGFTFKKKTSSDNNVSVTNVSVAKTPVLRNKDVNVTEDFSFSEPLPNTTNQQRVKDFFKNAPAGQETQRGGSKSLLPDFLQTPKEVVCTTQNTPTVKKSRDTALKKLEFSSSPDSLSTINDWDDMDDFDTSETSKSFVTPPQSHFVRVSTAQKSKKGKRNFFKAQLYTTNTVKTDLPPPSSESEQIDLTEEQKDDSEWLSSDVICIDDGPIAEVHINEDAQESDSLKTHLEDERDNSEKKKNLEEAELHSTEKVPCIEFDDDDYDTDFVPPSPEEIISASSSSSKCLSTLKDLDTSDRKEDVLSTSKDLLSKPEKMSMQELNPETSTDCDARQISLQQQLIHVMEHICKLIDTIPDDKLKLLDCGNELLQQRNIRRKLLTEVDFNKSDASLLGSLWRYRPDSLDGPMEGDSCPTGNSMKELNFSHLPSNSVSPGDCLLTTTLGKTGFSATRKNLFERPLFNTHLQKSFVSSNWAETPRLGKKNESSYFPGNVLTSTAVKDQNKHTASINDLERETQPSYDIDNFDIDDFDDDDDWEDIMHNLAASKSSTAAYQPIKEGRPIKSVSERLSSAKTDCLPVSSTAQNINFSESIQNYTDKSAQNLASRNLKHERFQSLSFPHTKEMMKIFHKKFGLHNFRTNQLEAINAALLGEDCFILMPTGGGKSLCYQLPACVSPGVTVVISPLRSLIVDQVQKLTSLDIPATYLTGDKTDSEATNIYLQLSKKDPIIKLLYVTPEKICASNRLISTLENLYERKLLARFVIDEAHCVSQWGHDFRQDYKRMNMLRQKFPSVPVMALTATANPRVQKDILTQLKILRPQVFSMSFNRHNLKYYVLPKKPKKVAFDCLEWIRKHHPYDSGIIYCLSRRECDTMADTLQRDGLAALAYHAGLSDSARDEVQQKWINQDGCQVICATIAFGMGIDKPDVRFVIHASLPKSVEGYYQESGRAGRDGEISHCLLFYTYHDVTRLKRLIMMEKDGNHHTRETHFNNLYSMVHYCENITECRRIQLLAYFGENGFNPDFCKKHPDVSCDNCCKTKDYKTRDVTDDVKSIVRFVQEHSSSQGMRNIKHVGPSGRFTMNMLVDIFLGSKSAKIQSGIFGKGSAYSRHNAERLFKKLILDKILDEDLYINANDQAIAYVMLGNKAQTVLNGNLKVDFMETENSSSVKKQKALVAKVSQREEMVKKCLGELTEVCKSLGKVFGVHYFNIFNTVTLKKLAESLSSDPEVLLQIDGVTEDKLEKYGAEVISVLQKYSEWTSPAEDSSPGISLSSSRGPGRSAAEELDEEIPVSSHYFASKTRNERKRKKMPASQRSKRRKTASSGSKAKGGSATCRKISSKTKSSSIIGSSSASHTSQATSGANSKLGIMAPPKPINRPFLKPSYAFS

SMILES	outcome [1]	activity change, negative = inhibition ([2]; at 57.5 µM (top of the series))	max response [2, 17]	max response [2, 18]	Potency [3]	Potency [4]	Potency [5]	Potency [6]	Potency [7]	Potency [8]	Potency [9]	Potency [10]	Potency [11]	Potency [12]	Potency [13]	outcome [14]	Potency [15]	activity change, negative = inhibition ([2]; at 25.7 µM (top of the series))	Potency [16]
O=c1[nH]c2ccccc2c2ccccc12	inactive	1.72% (inactive)	17.8%	20.4%	inactive	inactive	inactive	inactive	inactive	inactive	inactive	inactive	inactive	–	–	–	–	–	–
Nc1ccc2c3c(cccc13)C(=O)NC2=O	inactive	0.251% (inactive)	-11.6%	-11.3%	–	–	inactive	–	–	inactive	inactive	inactive	–	inactive	–	–	–	–	–
OC[C@H]1O[C@@H](n2cnc3cncnc32)[C@H](O)[C@@H]1O	–	-4.73% (inactive)	0.328%	-1.94%	inactive	inactive	inactive	–	5.01 µM (active)	inactive	–	inactive	inactive	–	inactive	inactive	–	–	–
C[C@@]1(C2CCCC2)Cc2cc(OCC(=O)O)c(Cl)c(Cl)c2C1=O	–	–	–	–	inactive	inactive	inactive	inactive	inactive	inactive	inactive	inactive	inactive	inactive	inactive	inactive	inactive	–	–
NC1(C(=O)O)CC1	inactive	3.79% (inactive)	18.9%	25.1%	inactive	inactive	inactive	–	11.2 µM (active)	inactive	–	inactive	inactive	–	–	–	12.6 µM (active)	–	–
CC(C)NC[C@H](O)COc1ccc(CC(N)=O)cc1	inactive	0.49% (inactive) and -5.77% (inactive)	-3.12% [middle of 4 runs]	-2.86% [middle of 4 runs]	inactive	inactive	–	inactive	inactive	inactive	inactive	inactive	inactive	inactive	inactive	–	inactive	-3.22% (inactive) and -3.29% (inactive)	–
CC[C@@H]1Cc2cc(O)ccc2C2=C1c1ccc(O)cc1C[C@H]2CC	inactive	-3.04% (inactive)	-26.2%	-25.3%	inactive	–	inactive	4.47 µM (active)	11.2 µM (active)	–	11.2 µM (active)	inactive	inactive	11.2 µM (active)	5.62 µM (active)	–	4.47 µM (active)	–	–
Clc1nccc2c1ccc1ccccc12	inactive	-1.52% (inactive)	-15.2%	-17.8%	–	–	–	inactive	inactive	inactive	inactive	inactive	inactive	inactive	inactive	–	–	–	inactive
COc1ccc2c(c1)c(CC(=O)O)c(C)n2Cc1ccc(Cl)cc1	inactive	-1.87% (inactive)	-35.2%	-34.3%	inactive	inactive	inactive	10 µM (active)	11.2 µM (active)	inactive	14.1 µM (active)	inactive	inactive	14.1 µM (active)	14.1 µM (active)	–	8.91 µM (active)	–	inactive
